Assay outcomes as filed in PubChem.
Sampled rows, rich in hits. Any-hit rate of the full collection: about 10%.
FLuc inh: Firefly luciferase inhibition profiling of diverse chemical library using quantitative high-throughput screening. Potency, µM (doses to about 115 µM), most hits filed as inhibitors. Luciferin 4-monooxygenase (Photinus pyralis), P08659. purified P. pyralis luciferase, luminescence, biochemical. hit rate 2.5% among 76,000; also: nearly all actives have a fitted effect of over 65% in size
Target sequence (P08659 whole entry, looked up): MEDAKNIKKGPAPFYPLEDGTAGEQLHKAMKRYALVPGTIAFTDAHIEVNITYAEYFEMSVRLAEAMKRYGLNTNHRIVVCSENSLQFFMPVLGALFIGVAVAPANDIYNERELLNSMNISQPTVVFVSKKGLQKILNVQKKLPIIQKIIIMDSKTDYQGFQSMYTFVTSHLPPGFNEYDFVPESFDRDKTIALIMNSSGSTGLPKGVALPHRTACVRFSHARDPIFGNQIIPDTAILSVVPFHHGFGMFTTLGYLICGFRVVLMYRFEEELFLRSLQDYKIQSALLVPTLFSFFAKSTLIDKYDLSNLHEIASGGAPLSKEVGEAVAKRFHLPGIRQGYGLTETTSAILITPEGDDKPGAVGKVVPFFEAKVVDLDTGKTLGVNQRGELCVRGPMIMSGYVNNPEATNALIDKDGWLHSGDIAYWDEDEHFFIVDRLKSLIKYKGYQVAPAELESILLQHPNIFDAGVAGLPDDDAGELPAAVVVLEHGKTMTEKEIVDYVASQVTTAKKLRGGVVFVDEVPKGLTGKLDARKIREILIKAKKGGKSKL
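Purified 10nM P. pyralis luciferase with 10uM D-luciferin and 10uM ATP in 50mM Tris acetate pH 7.5, 10mM Mg acetate, 0.01% Tween-20, 0.05% BSA. qHTS titration; luminescence read by CCD imager.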
HEK293 tox: Cytotoxic Profiling in HEK 293 Cell Line of Diverse Libraries Using Quantitative High-Throughput Screening | HEK 293 viability, ATP luminescence (CellTiter-Glo), 48-72 h | Potency, µM (series often up to 115 µM), usual class: inhibitors | hit rate 6.6% among 94,000 | AID 1345083, 2018; also: nearly all actives have a fitted effect of over 60% in size
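HEK 293 cells at 250 cells/well were exposed to compounds by pintool transfer for 48 or 72 hr at 37 degree Celsius, 5% CO2. Viability was read as ATP-coupled luminescence with CellTiter-Glo after 10 min at room temperature.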
GPT2 inh: Primary qHTS assay for inhibitors of Glutamate pyruvate transaminase 2 (GPT2) | Recombinant GPT2, coupled pyruvate oxidase/HRP Amplex Red fluorescence | Potency, µM (series often up to 57.7 µM), most hits filed as inhibitors | hit rate 0.25% among 100,000 | AID 1671188, 2021; also: nearly all actives have a fitted effect of over 60% in size
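Recombinant GPT2 (10ng/uL) with 250uM a-KG and 2mM L-alanine, 30 min at room temperature, in HEPES pH 7.5 buffer. Pyruvate detected by pyruvate oxidase/HRP/Amplex Red fluorescence after 30 min in the dark; AOA (50uM) as positive control.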
NIH3T3 tox: Cytotoxic Profiling in NIH 3T3 Cell Line of Diverse Libraries Using Quantitative High-Throughput Screening; NIH 3T3 viability, CellTiter-Glo ATP luminescence, 48-72 h; Potency, µM (doses to about 96.7 µM), actives largely listed as inhibitors; hit rate 4.3% among 94,000; AID 1345082, 2018; also: nearly all actives have a fitted effect of over 55% in size
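Mouse fibroblast NIH 3T3 cells, 400 per well, received compound via pintool and were incubated for 48 or 72 hr prior to CellTiter-Glo ATP luminescence measurement.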
NPR1 antag: Natriuretic polypeptide receptor (hNpr1) antagonism - Primary qHTS | hit rate 1.6% among 76,000 | Potency, µM (highest dose often 46.3 µM), actives largely listed as inhibitors | Atrial natriuretic peptide receptor 1 (Homo sapiens), P16066 | AID 1347048, 2019 | HEK293 hNpr1 GloSensor cGMP, ANP-stimulated luminescence; calls by dose curve; also: nearly all actives have a fitted effect of over 60% in size
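HEK293 cells stably expressing human Npr1 and cGMP GloSensor pGS-40F, loaded 2 h with 2% GloSensor reagent, given compound 30 min at room temperature. Luminescence read before and 20 min after 0.1 nM hNppA.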
Of the large screens only hits and unclear results are named; the others gave an inactive call; ! = a repeat was not active. Unless noted, calls follow the shape of the dose curve; as a rule, active = well fitted curve in the direction sought with a large enough effect; inconclusive = small, poorly fitted or top-dose-only effect, or another doubt; inactive = no such curve, though single readings can be large; an effect the other way counts as inactive or inconclusive.

COc1cccc(N2C(=O)NC(=NC3CCCCC3)C23CCN(Cc2ccccc2)C3)c1 (stereo not given)	none (no result: FLuc inh, NPR1 antag)
CCC1(CC)CC1C(=O)N1CCc2onc(-c3cccc(F)c3)c2C1 (stereo not given)	HEK293 tox 45µM, NIH3T3 tox inconclusive
O=C(NCc1cccnc1)c1ccc(N2CCC(NCCCn3ncc4ccccc43)CC2)cc1	HEK293 tox inconclusive, NIH3T3 tox 17.8µM
CCN1C(=O)CN(C(=O)c2ccncc2)CC12CCOCC2	none (no result: FLuc inh, NPR1 antag)
Cc1nn(CCC#N)c(C)c1[C@@H]1C=C[C@@H](NS(=O)(=O)c2cccs2)C1	NIH3T3 tox 45µM
CC(NC(=O)c1ccc(-c2ccc(N3CCCCCC3)nc2)cc1)c1cccnc1 (stereo not given)	FLuc inh inconclusive, HEK293 tox inconclusive, NIH3T3 tox 25µM, NPR1 antag inconclusive
O=[S+]([O-])(c1cccc(C(F)(F)F)c1)N1CCC2(CC(c3cccc(C(F)(F)F)c3)=NO2)C1 (stereo not given)	NIH3T3 tox inconclusive (no result: FLuc inh, NPR1 antag)
O=C(N[C@H]1CCN2C(=O)c3cc(-c4ccc5c(c4)OCO5)ccc3NC(=O)[C@H]12)c1cccc(F)c1	HEK293 tox inconclusive, NIH3T3 tox 79µM
Cc1ccc(CN2CCC3(CC2)Cc2ccccc2CNC3=O)cc1C	HEK293 tox inconclusive, NIH3T3 tox inconclusive (no result: FLuc inh, NPR1 antag)
COc1ccc(C(=O)N2CCC3(CC2)C(=NC2CCCCC2)NC(=O)N3c2cccc(OC)c2)cc1	GPT2 inh inconclusive, NIH3T3 tox 28.2µM (no result: FLuc inh, NPR1 antag)
COc1ccccc1CC(=O)N1CCN(c2cc(-c3ccccc3)[nH]n2)CC1	HEK293 tox 22µM, NIH3T3 tox inconclusive
COc1ccc(-n2nc(C3CCN(Cc4ccc(OC(F)(F)F)cc4)CC3)[nH]c2=O)cc1	HEK293 tox inconclusive, NPR1 antag inconclusive
O=C(Cc1ccc(F)cc1)NC1CCN(c2nccc(Nc3ccccc3Cl)n2)CC1	HEK293 tox inconclusive, NIH3T3 tox inconclusive (no result: FLuc inh, NPR1 antag)
COc1cccc(CN(C)Cc2cccc(C(F)(F)F)c2)c1	HEK293 tox inconclusive (no result: FLuc inh, NPR1 antag)
CCCCOc1ccc(-c2nc(C3CC(=O)N(C4CCCCC4)C3)no2)cc1 (stereo not given)	HEK293 tox 45µM, NIH3T3 tox 32µM, NPR1 antag inconclusive
Cc1noc(C)c1CC(=O)NC1CCCc2c1[nH]c1ccccc21 (stereo not given)	HEK293 tox inconclusive, NIH3T3 tox 40µM
CCc1nn(-c2ccc(OC)cc2)c(Oc2ccccc2F)c1CCC(=O)N1CCSCC1	HEK293 tox 32µM, NIH3T3 tox 45µM
CCCCn1c(=O)c(C(=O)NCc2ccccc2)nc2cccnc21	HEK293 tox inconclusive, NIH3T3 tox inconclusive (no result: FLuc inh, NPR1 antag)
COc1cc2c(cc1OC)C(CNC(=O)c1ccco1)N(C(=O)Nc1cccc(F)c1)CC2 (stereo not given)	HEK293 tox 45µM
CNC(=O)CCC1CCCN(S(=O)(=O)c2cccc(F)c2)C1 (stereo not given)	none
O[C@H]1[C@H](NCC2CC2)[C@H]2CO[C@H](O2)[C@@H]1N1CCCCC1	none
Cn1ncc2c(C(=O)NCc3cccs3)cc(-c3cccnc3)nc21	HEK293 tox inconclusive, NIH3T3 tox inconclusive (no result: FLuc inh, NPR1 antag)
COc1cccc(-c2cccc(C(=O)N3CCN(C(=O)c4ccccc4)CC3)c2)c1	HEK293 tox inconclusive, NIH3T3 tox inconclusive (no result: FLuc inh, NPR1 antag)
c1csc(-c2nc3ccncc3[nH]2)c1	FLuc inh inconclusive, HEK293 tox inconclusive, NIH3T3 tox 100µM!
COc1cncc(Nc2ncc(-c3ccccc3OC)c3c2OCC3)c1	HEK293 tox inconclusive, NIH3T3 tox 71µM
OCc1cccc(-c2cc(-c3cccnc3)c3cncn3c2)c1	GPT2 inh inconclusive
Cc1cnc(-c2ccncc2)n1CCC1CCN(C(=O)C(C)Oc2ccccc2)CC1 (stereo not given)	HEK293 tox 45µM, NIH3T3 tox inconclusive (no result: FLuc inh, NPR1 antag)
CC(C)(C)C(=O)NCCNC(=O)c1cccc(-c2ccc(C(F)(F)F)cc2)c1	HEK293 tox 25.1µM, NIH3T3 tox 44.7µM (no result: FLuc inh, NPR1 antag)
COc1cccc([S+](=O)([O-])NC[C@@H]2CC[C@H]3C[C@@H]2C3(C)C)c1	HEK293 tox 100µM, NIH3T3 tox inconclusive
